Assay results from PubChem BioAssay (EPA / NIEHS).
Calls of active or inactive are those of the source. How the source made its calls: active means hit-call score of the fitted dose curve at least 0.9, where 1 is the maximum; inactive means score below 0.9.

Columns and labels:
[1] = ATG_GLI_CIS: Attagene CIS-FACTORIAL HepG2 Assay for human Zinc Finger Protein GLI1 (AID 2282945); conditions: HepG2, Attagene cis-factorial reporter mRNA, GLI element; actives raise or lower the signal
Outline: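 Transiently transfected HepG2 cells report endogenous transcription factor activity via cis-element-driven reporter units. After 24 h compound exposure, reporter mRNA was measured by RT-PCR with capillary electrophoresis; bidirectional fitting against DMSO baseline.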

[2] = ATG_M_32_CIS: Attagene CIS-FACTORIAL HepG2 Assay for M32 Transcription Factor (Internal Marker) (AID 2282949); conditions: HepG2 Attagene cis-factorial M32 reporter, mRNA; actives raise or lower the signal;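 further: background control marker of the multiplexed CIS panel rather than a real target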
Outline: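 HepG2 human liver cells transiently transfected with cis-promoter-driven multiple reporter transcription units, dosed 24 h. Reporter mRNA quantified by RT-PCR, FAM-labelled primer extension, HpaI digest and capillary electrophoresis; bidirectional fit versus DMSO baseline.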

[3] = ATG_M_06_CIS: Attagene CIS-FACTORIAL HepG2 Assay for M06 Transcription Factor (Internal Marker) (AID 2282950); conditions: HepG2 Attagene CIS-FACTORIAL M06 internal marker reporter; actives raise or lower the signal
Outline: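 HepG2 cells transiently transfected with cis-regulated multiple reporter transcription units were exposed to chemical for 24 h; reporter mRNA was quantified by RT-PCR, 6-FAM primer labelling, HpaI digestion and capillary electrophoresis, fitted bidirectionally against DMSO.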

[4] = biological target: Hypoxia-inducible factor 1-alpha (Homo sapiens) (UniProt Q16665); assay: ATG_HIF1a_CIS: Attagene CIS-FACTORIAL HepG2 Assay for human Hypoxia Inducible Factor 1 (HIF1A) (AID 2282951); conditions: HepG2 Attagene cis-factorial HIF1a reporter transcription; actives raise or lower the signal
Sequence of Hypoxia-inducible factor 1-alpha (Homo sapiens) (Q16665 whole entry, looked up): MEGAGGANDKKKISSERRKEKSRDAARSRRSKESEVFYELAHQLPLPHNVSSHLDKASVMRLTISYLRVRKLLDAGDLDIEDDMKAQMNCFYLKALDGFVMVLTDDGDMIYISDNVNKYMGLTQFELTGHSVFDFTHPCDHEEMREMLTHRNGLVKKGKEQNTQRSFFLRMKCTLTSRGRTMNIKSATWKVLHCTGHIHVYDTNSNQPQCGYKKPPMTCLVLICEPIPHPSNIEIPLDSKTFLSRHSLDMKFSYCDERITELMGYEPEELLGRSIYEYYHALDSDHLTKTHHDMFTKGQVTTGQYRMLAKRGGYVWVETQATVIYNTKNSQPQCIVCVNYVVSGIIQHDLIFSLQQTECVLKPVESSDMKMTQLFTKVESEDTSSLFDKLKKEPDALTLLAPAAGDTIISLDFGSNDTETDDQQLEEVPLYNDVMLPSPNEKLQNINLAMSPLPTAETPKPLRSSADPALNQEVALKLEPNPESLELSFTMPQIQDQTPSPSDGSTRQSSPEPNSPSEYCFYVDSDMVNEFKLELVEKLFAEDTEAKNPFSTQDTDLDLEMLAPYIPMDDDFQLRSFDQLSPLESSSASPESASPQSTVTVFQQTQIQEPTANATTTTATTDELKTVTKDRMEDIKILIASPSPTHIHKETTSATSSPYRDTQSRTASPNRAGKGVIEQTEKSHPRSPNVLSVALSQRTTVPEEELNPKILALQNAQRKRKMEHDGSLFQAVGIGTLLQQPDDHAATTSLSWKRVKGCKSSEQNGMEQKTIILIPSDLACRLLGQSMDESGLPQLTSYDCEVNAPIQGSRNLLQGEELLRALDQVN
Outline: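 In this multiplexed cell assay, HepG2 cells bearing transfected cis reporters are dosed for 24 h and reporter mRNA is read by RT-PCR plus capillary electrophoresis; signal increases and decreases are both scored against DMSO.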

[5] = biological target: Hepatocyte nuclear factor 6 (Homo sapiens) (UniProt Q9UBC0); assay: ATG_HNF6_CIS: Attagene CIS-FACTORIAL HepG2 Assay for human Hepatocyte Nuclear Factor 6 (HNF6) (AID 2282952); conditions: HepG2 Attagene cis-factorial HNF6 reporter transcription; actives raise or lower the signal
Sequence of Hepatocyte nuclear factor 6 (Homo sapiens) (Q9UBC0 whole entry, looked up, the tested form may be a part): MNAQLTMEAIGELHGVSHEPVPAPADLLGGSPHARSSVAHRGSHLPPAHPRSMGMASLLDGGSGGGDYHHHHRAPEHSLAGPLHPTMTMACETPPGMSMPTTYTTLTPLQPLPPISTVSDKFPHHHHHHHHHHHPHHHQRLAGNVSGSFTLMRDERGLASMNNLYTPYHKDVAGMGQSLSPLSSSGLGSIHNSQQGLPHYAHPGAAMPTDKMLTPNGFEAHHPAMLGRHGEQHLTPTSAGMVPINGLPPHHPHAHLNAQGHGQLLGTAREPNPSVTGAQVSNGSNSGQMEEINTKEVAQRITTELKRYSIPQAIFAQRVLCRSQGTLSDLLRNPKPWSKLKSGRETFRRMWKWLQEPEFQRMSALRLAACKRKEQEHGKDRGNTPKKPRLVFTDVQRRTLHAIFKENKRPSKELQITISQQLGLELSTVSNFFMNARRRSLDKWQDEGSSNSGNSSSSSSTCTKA
Outline: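 Readout: fluorescent reporter-transcript fragments resolved by capillary electrophoresis after RT-PCR, reflecting endogenous factor activity in transfected HepG2. Exposure 24 h. Gain or loss of signal fitted bidirectionally against DMSO.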

[6] = ATG_MRE_CIS: Attagene CIS-FACTORIAL HepG2 Assay for human Metal Responsive Element (MRE) (AID 2282954); conditions: HepG2 MRE cis-reporter transcription, Attagene multiplex; actives raise or lower the signal
Outline: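 Measured here is mRNA induction from an MRE cis-element reporter in HepG2 after 24 h, quantified by fluorescence of labelled RT-PCR products on capillary electrophoresis; gain- and loss-of-signal fits use DMSO as baseline.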

[7] = ATG_PBREM_CIS: Attagene CIS-FACTORIAL HepG2 Assay for human Phenobarbital-responsive Enhancer Module (PBREM) (AID 2282955); conditions: HepG2 PBREM cis-reporter, Attagene multiplexed transcription; actives raise or lower the signal
Outline: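 After a 24 h incubation with test chemical, transfected HepG2 cells yield total RNA; reporter-specific RT-PCR products are fluorescently labelled, HpaI-digested and resolved by capillary electrophoresis against ROX size standards.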

[8] = biological target: Paired box protein Pax-6 (Homo sapiens) (UniProt P26367); assay: ATG_Pax6_CIS: Attagene CIS-FACTORIAL HepG2 Assay for human Paired Box 6 (PAX6) (AID 2282956); conditions: HepG2 CIS-FACTORIAL PAX6 reporter transcription, RNA readout; actives raise or lower the signal
Sequence of Paired box protein Pax-6 (Homo sapiens) (P26367 whole entry, looked up): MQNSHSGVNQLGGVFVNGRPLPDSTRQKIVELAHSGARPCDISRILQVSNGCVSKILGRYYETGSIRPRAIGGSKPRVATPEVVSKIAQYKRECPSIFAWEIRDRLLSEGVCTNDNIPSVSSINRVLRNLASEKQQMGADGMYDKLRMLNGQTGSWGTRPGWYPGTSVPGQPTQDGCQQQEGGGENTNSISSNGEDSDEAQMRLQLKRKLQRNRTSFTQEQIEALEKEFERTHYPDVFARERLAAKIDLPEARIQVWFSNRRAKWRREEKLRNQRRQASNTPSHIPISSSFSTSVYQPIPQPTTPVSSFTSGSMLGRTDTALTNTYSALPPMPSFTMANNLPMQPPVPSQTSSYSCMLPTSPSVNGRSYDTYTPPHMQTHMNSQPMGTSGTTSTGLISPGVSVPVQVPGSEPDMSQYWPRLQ
Outline: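 Values derive from bidirectional curve fitting of reporter mRNA signal relative to DMSO. HepG2 cells bearing transfected cis-regulated MRTUs were exposed for 24 h; transcripts were read by RT-PCR and capillary electrophoresis.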

[9] = ATG_PXRE_CIS: Attagene CIS-FACTORIAL HepG2 Assay for human Pregnane X Receptor Element (PXRE) (AID 2282957); conditions: HepG2 Attagene CIS-FACTORIAL PXRE reporter, mRNA; actives raise or lower the signal
Outline: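 Read-out: fluorescence of reporter-specific RT-PCR products resolved by capillary electrophoresis, fitted bidirectionally relative to DMSO. Human HepG2 liver cells carried transfected cis-promoter reporter units and were exposed to chemicals for 24 h.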

[10] = ATG_PPRE_CIS: Attagene CIS-FACTORIAL HepG2 Assay for human Peroxisome Proliferator-activated Response Element (PPRE) (AID 2282958); conditions: HepG2 PPRE cis-element reporter, Attagene transcription factor profiling; actives raise or lower the signal
Outline: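 Multiplexed reporter transcription units under cis-regulatory promoters were transfected into HepG2 cells to capture endogenous factor activity. A 24 h incubation preceded RNA isolation and fluorescent RT-PCR fragment analysis.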

[11] = ATG_RORE_CIS: Attagene CIS-FACTORIAL HepG2 Assay for human RAR-related Orphan Receptor Element (RORE) (AID 2282959); conditions: HepG2 Attagene cis-factorial RORE reporter, mRNA; actives raise or lower the signal
Outline: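 Fluorescence intensity of reporter-specific cDNA fragments, separated by capillary electrophoresis, gives the signal. Source: HepG2 liver cells transiently transfected with cis-element reporters and exposed 24 h; DMSO-normalized bidirectional fit.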

[12] = ATG_Sox_CIS: Attagene CIS-FACTORIAL HepG2 Assay for human SRY-box transcription factor (SOX) (AID 2282960); conditions: HepG2 Attagene cis-factorial SOX reporter, mRNA; actives raise or lower the signal
Outline: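 After 24 h of chemical treatment, transfected HepG2 reporter cells are lysed for total RNA. Transcript levels come from RT-PCR with labelled primer extension and capillary electrophoresis, analysed bidirectionally versus DMSO.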

[13] = biological target: Transcription factor Sp1 (Homo sapiens) (UniProt P08047); assay: ATG_Sp1_CIS: Attagene CIS-FACTORIAL HepG2 Assay for human Specificity Protein 1 (Sp1) (AID 2282961); conditions: HepG2 Sp1 cis-reporter transcription, actives raise or lower the signal
Sequence of Transcription factor Sp1 (Homo sapiens) (P08047 whole entry, looked up): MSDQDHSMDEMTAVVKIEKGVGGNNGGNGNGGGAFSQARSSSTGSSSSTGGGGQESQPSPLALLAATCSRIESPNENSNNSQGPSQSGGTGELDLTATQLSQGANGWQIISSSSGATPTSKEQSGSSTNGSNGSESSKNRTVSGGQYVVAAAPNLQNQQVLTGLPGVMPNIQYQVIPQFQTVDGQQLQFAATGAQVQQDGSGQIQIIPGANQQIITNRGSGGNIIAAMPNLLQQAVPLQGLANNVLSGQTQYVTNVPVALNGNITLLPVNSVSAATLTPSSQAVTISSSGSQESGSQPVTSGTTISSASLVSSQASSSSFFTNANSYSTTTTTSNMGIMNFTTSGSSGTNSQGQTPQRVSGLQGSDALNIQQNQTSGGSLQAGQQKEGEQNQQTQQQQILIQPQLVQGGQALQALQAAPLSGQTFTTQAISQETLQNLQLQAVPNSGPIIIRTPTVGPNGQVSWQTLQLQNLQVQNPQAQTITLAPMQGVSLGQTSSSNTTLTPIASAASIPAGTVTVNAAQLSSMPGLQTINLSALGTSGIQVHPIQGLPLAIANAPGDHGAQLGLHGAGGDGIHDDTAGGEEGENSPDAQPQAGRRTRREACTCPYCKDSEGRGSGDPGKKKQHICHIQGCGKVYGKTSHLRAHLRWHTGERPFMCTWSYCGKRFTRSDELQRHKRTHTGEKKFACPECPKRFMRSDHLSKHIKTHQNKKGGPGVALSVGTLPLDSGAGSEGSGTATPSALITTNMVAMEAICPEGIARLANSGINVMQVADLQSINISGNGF
Outline: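 Sp1-driven reporter mRNA, read as capillary electrophoresis fluorescence after RT-PCR, in transiently transfected HepG2 cells dosed for 24 h; signal change in either direction relative to DMSO.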

[14] = ATG_SREBP_CIS: Attagene CIS-FACTORIAL HepG2 Assay for human Sterol Regulatory Element Binding (SREBP) (AID 2282962); conditions: HepG2 Attagene cis-factorial SREBP reporter, mRNA; actives raise or lower the signal
Outline: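 Values derive from bidirectional curve fitting with DMSO as baseline. The underlying measurement is reporter mRNA from cis-element-regulated units in transiently transfected HepG2, quantified by RT-PCR and capillary electrophoresis after 24 h exposure.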

[15] = biological target: Signal transducer and activator of transcription 3 (Homo sapiens) (UniProt P40763); assay: ATG_STAT3_CIS: Attagene CIS-FACTORIAL HepG2 Assay for human Signal Transducer and Activator of Transcription 3 (STAT3) (AID 2282963); conditions: HepG2, Attagene cis-factorial STAT3 reporter transcription; actives raise or lower the signal
Sequence of Signal transducer and activator of transcription 3 (Homo sapiens) (P40763 whole entry, looked up, the tested form may be a part): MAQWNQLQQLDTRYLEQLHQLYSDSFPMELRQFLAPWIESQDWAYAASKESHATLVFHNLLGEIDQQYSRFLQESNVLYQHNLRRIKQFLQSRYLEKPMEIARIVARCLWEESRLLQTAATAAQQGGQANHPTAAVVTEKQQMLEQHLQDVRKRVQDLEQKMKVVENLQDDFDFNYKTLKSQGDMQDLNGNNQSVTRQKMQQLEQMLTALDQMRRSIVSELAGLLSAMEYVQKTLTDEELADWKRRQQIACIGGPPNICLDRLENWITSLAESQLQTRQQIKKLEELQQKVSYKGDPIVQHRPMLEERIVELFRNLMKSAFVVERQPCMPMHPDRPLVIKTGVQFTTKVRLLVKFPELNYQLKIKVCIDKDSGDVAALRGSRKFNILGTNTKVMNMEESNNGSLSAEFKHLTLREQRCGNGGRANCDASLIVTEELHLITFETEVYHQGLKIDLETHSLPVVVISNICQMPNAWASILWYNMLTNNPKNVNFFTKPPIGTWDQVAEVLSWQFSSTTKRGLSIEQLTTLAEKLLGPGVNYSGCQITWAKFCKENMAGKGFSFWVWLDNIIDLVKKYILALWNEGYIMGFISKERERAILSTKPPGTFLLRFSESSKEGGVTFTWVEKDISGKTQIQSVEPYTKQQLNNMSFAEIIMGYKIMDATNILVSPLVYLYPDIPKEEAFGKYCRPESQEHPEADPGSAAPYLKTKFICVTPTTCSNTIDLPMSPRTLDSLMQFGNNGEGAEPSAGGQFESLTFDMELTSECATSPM
Outline: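 Fluorescence intensity of 6-FAM-labelled reporter fragments, separated by capillary electrophoresis after RT-PCR, gave the signal. Cells were HepG2 transfected with cis-element reporter units and treated 24 h; fitting was bidirectional relative to DMSO.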

[16] = ATG_TA_CIS: Attagene CIS-FACTORIAL HepG2 Assay for human TA Basal Promoter (AID 2282964); conditions: HepG2 Attagene CIS-factorial TA basal promoter reporter; actives raise or lower the signal
Outline: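 HepG2 cells transiently transfected with multiplexed cis-promoter reporter units, dosed 24 h. Reporter mRNA measured by RT-PCR, 6-FAM labelling, HpaI digestion and capillary electrophoresis; bidirectional fit versus DMSO baseline, serving as background control.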

Measured: outcome

CC(=O)Nc1cc(S(=O)(=O)O)cc2cc(S(=O)(=O)O)c(N=Nc3ccccc3)c(O)c12
inactive: all assays above
